Experimental data reported in PubChem BioAssay (NCI).
About 83,000 compounds went through this panel and 20% of them were active in at least one assay; those are over-represented in the sample as a whole.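 Cell lines were cultured in 96-well plates, exposed to a single compound concentration, and assessed for percent growth 48 hours later.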 A number with no mark means an inactive call. Calls of active or inactive are those of the source. How the source made its calls: active means growth percent below 10; inactive means the rest. Where a SMILES comes first, the peptide text is derived from it. Bridges are numbered along the chain shown (N, C = ends). [ ]: non-standard residue; d: D form. The star is where a group is joined. ξ: configuration not given here. ξNMePhe(4-NMe2) = CNC(Cc1ccc(N(C)C)cc1)C(=O)O; Picolinoyl(3-OH) = O=C(c1ncccc1O)*; ξPip(4-oxo) = O=C1CCNC(C(=O)O)C1; Phg = N[CH](C(=O)O)c1ccccc1; Abu = CC[CH](N)C(=O)O

How the values were obtained:
Test in all cases: NCI-60 one-dose screen, 48 h (100 = growth as untreated, 0 = no growth, -100 = all killed)
T-47D breast = details: 10 µM
BT-549 breast = details: 10 µM
MDA-MB-435 melanoma = details: 10 µM
SW-620 colon = details: 10 µM
MCF7 breast = details: 10 µM unless noted
HCT-116 colon = details: 10 µM
HCC-2998 colon = details: 10 µM
KM12 colon = details: 10 µM

SMILES | growth (T-47D breast) [%] | growth (BT-549 breast) | growth (MDA-MB-435 melanoma) | growth (SW-620 colon) [%] | growth (MCF7 breast) [%] | growth (HCT-116 colon) | growth (HCC-2998 colon) [%] | growth (KM12 colon)
COc1cc2cc(OC(C)=O)c3cc4c(cc3c2c(OC)c1OC)OCO4 | 106 | 104% | 102% | 96.9 | 93.6 | 104% | 107 | 99.8%
Cc1cc(=O)[nH]c(NN=C2CCCC2)n1 | 103 | 122% | 110% | 111 | 104 | 107% |  | 110%
COc1ccc(C(O)c2ccccc2)cc1 (configuration not stated) | 87.3 | 121% | 102% | 90.3 | 97.5 | 110% |  | 93.7%
CCC(C)(C)C1CCC(O)CC1 (configuration not stated) | 97.5 | 96.6% | 112% | 101 | 104 | 98.9% |  | 96%
CC(O)COc1ccc(-c2ccccc2)cc1 (configuration not stated) | 94 | 104% | 104% | 103 | 100 | 97.7% |  | 105%
O=c1[nH]c(O)c(/C=C2/C=Nc3ccccc32)[nH]1 | 85.5 | 107% | 102% | 104 | 56.3 | 96.4% |  | 88.4%
CCCCOC(OCCCC)c1ccccc1 | 100 | 107% | 112% | 110 | 97.8 | 112% |  | 110%
COC(=O)C(O)c1ccccc1 (configuration not stated) | 107 | 109% | 107% | 111 | 99.3 | 97.7% | 104 | 106%
C[N+](C)(C)C(=O)c1ccccc1 | 90.4 | 101% | 114% | 107 | 96.2 | 97.9% |  | 112%
O=c1[nH]n(-c2ccccc2)c(=O)cc1Cl | 97.8 | 100% | 110% | 102 | 96.8 | 103% |  | 112%
OCC1OC(OC2C(O)C(CO)OC2(CO)OC2OC(CO)C(O)C(O)C2O)C(O)C(O)C1O (configuration not stated) | 110 | 105% | 111% | 111 | 95 | 97.8% |  | 109%
CC(C)OC(C(=O)O)c1ccccc1 (configuration not stated) | 91.5 | 100% | 115% | 103 | 93 | 101% |  | 105%
O=C1OC[C@H]2[C@H](c3ccc(O)c(O)c3)c3cc(O)c(O)cc3C[C@H]12 | 131 | 134% | 121% | 107 | 121 | 103% |  | 112%
S=c1nn[nH]c2ccccc12 | 109 | 106% | 120% | 113 | 99.2 | 103% |  | 101%
C=CCNc1ccccc1 | 103 | 99% | 119% | 106 | 87.4 | 92.4% |  | 109%
CC(=O)c1cc2c(cc1F)C(C)(C)CCC2(C)C | 109 | 101% | 106% | 102 | 101 | 94.4% |  | 107%
NNc1ccccc1C(=O)O | 107 | 103% | 116% | 101 | 104 | 112% |  | 108%
CC(C)(C)c1cc(O)c(C(C)(C)C)cc1O | 95 | 81.3% | 91.9% | 97 | 83.7 | 86.6% |  | 101%
CCc1nn(Cc2ccccc2)c2nc(C)c(CCc3ccccc3)c(Cl)c12 | 59.2 | 99.3% | 92.4% | 99.2 | 82.7 | 81.2% | 101 | 101%
COc1cccc(O)c1O | 84.1 | 82.3% | 6.89% (active) | 42.6 | 20.2 | 98.6% | 99.8 | 52.6%
Cn1cnc2nc(Cl)nc(Cl)c21 | 56.7 | -28.5% (active) | -20.5% (active) | 22.2 | 16.7 | 3.41% (active) |  | -40.8% (active)
CCC1NC(=O)C(NC(=O)c2ncccc2O)C(C)OC(=O)C(c2ccccc2)NC(=O)C2CC(=O)CCN2C(=O)C(Cc2ccc(N(C)C)cc2)N(C)C(=O)C2CCCN2C1=O (configuration not stated) (tested in a mixture with another compound) ({Picolinoyl(3-OH)}-T[Abu]P[ξNMePhe(4-NMe2)][ξPip(4-oxo)][Phg]; ester 1-C; configuration not given here) | 64.8 | 54.6% | 57.1% | 68.3 | 46.5 | 34.2% |  | 74.9%
O=[N+]([O-])c1cccc(N=Nc2ccc(O)cc2O)c1 | 54 | 49.8% | 87.3% | 55.7 | 84.3 | 14.3% |  | 90.9%
CC1NC(=O)NC1CCCCCC(=O)O (configuration not stated) | 101 | 105% | 117% | 105 | 99.8 | 105% |  | 98.7%
